Bioassay records as filed in PubChem BioAssay.
3T3 cytotox – kills NIH 3T3 cells; AID 1345082; 94,000 compounds, 4.3% hits; NIH 3T3 viability, CellTiter-Glo ATP luminescence, 48-72 h; Potency, µM (titrated, usually from 96.7 µM), usual class: inhibitors; also: nearly all actives have a fitted effect of over 55% in size
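Luminescent ATP readout (CellTiter-Glo, 10 min RT) after 48 or 72 hr compound exposure of NIH 3T3 cells seeded at 400 cells/well in 1536-well format; quantitative HTS.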
HEK293 tox – kills HEK 293 cells; HEK 293 viability, ATP luminescence (CellTiter-Glo), 48-72 h; 94,000 compounds, 6.6% hits; Potency, µM (doses to about 115 µM), usual class: inhibitors; also: nearly all actives have a fitted effect of over 60% in size
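Cytotoxicity was scored by loss of ATP-coupled luminescence (CellTiter-Glo) in HEK 293 cells. Compound treatment ran 48 or 72 hr at 37 degree Celsius, 5% CO2, 95% humidity.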
FLuc inh – blocks purified firefly luciferase enzyme activity. AID 1347043. P08659. 76,000 compounds, 2.5% hits. purified P. pyralis luciferase, luminescence, biochemical. Potency, µM (top dose mostly 115 µM), hits mostly inhibitors; also: nearly all actives have a fitted effect of over 65% in size
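FLuc 10nM, D-luciferin 10uM, ATP 10uM, Mg acetate 10mM, Tris acetate pH 7.5, Tween/BSA; cpd qHTS; enzyme added last; CCD luminescence.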
hNpr1 antagonist – antagonists of human natriuretic peptide receptor Npr1 | 76,000 compounds, 1.6% hits | HEK293 hNpr1 GloSensor cGMP, ANP-stimulated luminescence | Potency, µM (doses to about 46.3 µM), actives largely listed as inhibitors; calls by dose curve; also: nearly all actives have a fitted effect of over 60% in size
Target sequence (P16066 whole entry, looked up): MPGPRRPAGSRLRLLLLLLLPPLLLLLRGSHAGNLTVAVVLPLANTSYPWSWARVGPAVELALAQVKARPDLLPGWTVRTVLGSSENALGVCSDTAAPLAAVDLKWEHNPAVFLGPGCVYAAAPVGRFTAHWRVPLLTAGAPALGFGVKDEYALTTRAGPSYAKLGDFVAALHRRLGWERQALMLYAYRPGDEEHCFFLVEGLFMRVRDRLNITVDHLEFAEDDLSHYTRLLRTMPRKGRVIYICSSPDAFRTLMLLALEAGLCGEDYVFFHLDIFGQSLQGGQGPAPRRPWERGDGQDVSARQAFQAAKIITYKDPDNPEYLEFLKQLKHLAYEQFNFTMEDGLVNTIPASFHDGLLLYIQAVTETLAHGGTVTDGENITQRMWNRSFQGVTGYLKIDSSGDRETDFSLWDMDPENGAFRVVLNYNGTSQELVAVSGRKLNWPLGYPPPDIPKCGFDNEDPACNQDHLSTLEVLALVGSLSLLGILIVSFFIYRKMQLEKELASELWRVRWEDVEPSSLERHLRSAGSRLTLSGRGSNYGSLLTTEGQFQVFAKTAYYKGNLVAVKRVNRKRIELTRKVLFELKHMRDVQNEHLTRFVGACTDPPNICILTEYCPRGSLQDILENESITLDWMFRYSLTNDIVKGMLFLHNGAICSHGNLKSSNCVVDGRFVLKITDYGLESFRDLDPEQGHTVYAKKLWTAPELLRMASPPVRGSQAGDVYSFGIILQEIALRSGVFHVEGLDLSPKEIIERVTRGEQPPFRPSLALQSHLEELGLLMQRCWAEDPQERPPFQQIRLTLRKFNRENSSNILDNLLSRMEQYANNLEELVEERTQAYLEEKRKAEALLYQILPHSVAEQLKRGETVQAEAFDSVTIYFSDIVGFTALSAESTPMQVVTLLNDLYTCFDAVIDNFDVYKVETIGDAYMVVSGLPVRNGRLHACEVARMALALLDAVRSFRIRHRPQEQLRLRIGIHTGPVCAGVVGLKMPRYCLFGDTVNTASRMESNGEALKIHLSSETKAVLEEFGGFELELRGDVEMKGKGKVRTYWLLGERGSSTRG
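HEK293 cells stably expressing human Npr1 and cGMP GloSensor pGS-40F, loaded 2 h with 2% GloSensor reagent, given compound 30 min at room temperature. Luminescence read before and 20 min after 0.1 nM hNppA.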
NPR1 antag cnf – hNpr1 antagonism, confirmation assay; shares compounds with hNpr1 antagonist; HEK293 hNpr1 cGMP GloSensor luminescence, ANP-stimulated; Potency, µM (highest dose often 57.6 µM), usual class: inhibitors; 1,400 compounds, 76% hits; AID 1347044; calls by dose curve; also: nearly all actives have a fitted effect of over 70% in size
Npr2 selectivity – hNpr2 antagonism, selectivity versus Npr1; HEK293 hNpr2 GloSensor cGMP luminescence, CNP-stimulated; shares compounds with hNpr1 antagonist; AID 1347046; Potency, µM (highest dose often 57.6 µM), hits mostly inhibitors; 1,400 compounds, 67% hits; calls by dose curve; also: nearly all actives have a fitted effect of over 70% in size
FLuc counter – inhibits firefly luciferase, false Npr1 antagonist flag; 1,400 compounds, 0.7% hits; purified FLuc enzyme, luminescence, Km substrate; AID 1347047; shares compounds with hNpr1 antagonist; Potency, µM (top dose mostly 57.6 µM), usual class: inhibitors
GloSensor cGMP – reduces cGMP signal in GloSensor control cells. shares compounds with hNpr1 antagonist. HEK293 GloSensor cGMP, SNP-stimulated, luminescence. Potency, µM (doses to about 57.6 µM), usual class: inhibitors. 1,400 compounds, 69% hits. AID 1347051; calls by dose curve; also: nearly all actives have a fitted effect of over 70% in size
Large screens that a line does not name were inactive (follow-up assays come after a bar, where shown). In the library only some 11% were active in any assay of this set; here they are far more common. Unless noted, calls follow the shape of the dose curve; as a rule, active = well fitted curve in the direction sought with a large enough effect; inconclusive = small, poorly fitted or top-dose-only effect, or another doubt; inactive = no such curve, though single readings can be large; an effect the other way counts as inactive or inconclusive.

COc1ccc(OC)c(S(=O)(=O)N[C@H]2CO[C@H]3[C@@H]2OC[C@H]3OC(=O)Nc2cccc(C(F)(F)F)c2)c1	3T3 cytotox inconclusive, HEK293 tox inconclusive, hNpr1 antagonist 13µM | NPR1 antag cnf 27µM | Npr2 selectivity 22µM | FLuc counter inactive | GloSensor cGMP 27µM
Cc1ccccc1CC(=O)N1CCC2(CC1)NC(=O)N(c1ccc(F)cc1)N2	3T3 cytotox inconclusive, HEK293 tox inconclusive, hNpr1 antagonist 11µM | NPR1 antag cnf 17µM | Npr2 selectivity 22µM | FLuc counter inactive | GloSensor cGMP 19µM
COc1cc(CNC(=O)c2nc3nc(-c4ccccc4)c(Cl)cc3n2C)cc(OC)c1	HEK293 tox inconclusive
COCCn1c(=O)c(C(=O)N2CCN(C(=O)Cc3ccc(OC)cc3)CC2)nc2cccnc21	none (no result: FLuc inh, hNpr1 antagonist)
Cc1cccc(NC(=O)Cn2c(N3CCc4ccccc4C3)nc(C)cc2=O)c1	3T3 cytotox inconclusive, HEK293 tox 45µM | NPR1 antag cnf inactive | Npr2 selectivity inconclusive | FLuc counter inactive | GloSensor cGMP inconclusive
CCCN1C(=O)Cc2cc(C(=O)NC(C)c3ccc(OCC)cc3)ccc21 (centres undefined)	3T3 cytotox inconclusive, HEK293 tox inconclusive, hNpr1 antagonist inconclusive | NPR1 antag cnf inconclusive | Npr2 selectivity inconclusive | FLuc counter inactive | GloSensor cGMP inconclusive
O=C(c1csc(N2CCN(c3ccccc3)CC2)n1)N1CCN(c2ccccn2)CC1	hNpr1 antagonist 12.6µM | NPR1 antag cnf 27.3µM | Npr2 selectivity 24.3µM | FLuc counter inactive | GloSensor cGMP 24.3µM
CCCNC(=O)Cc1ccc(N(Cc2ccc(C)cc2)C(=O)c2ccco2)cc1	HEK293 tox inconclusive
CC(=O)Nc1ccc(CN2CCOC[C@H]2c2ncc(-c3ccc(Cl)cc3)[nH]2)cc1	3T3 cytotox inconclusive, HEK293 tox inconclusive
COc1ccc(NC(=O)N[C@H]2CO[C@H]3[C@@H]2OC[C@H]3OC(=O)Nc2ccc(Oc3ccccc3)cc2)cc1	3T3 cytotox inconclusive, HEK293 tox 18µM, hNpr1 antagonist 13µM | NPR1 antag cnf 14µM | Npr2 selectivity 17µM | FLuc counter inactive | GloSensor cGMP 12µM
CN(Cc1ccc(N2CCCCC2)cc1)C(=O)c1ccc2c(c1)C(O)CCCCCN2C (centres undefined)	3T3 cytotox inconclusive, HEK293 tox 35µM, hNpr1 antagonist 14µM | NPR1 antag cnf 24µM | Npr2 selectivity 22µM | FLuc counter inactive | GloSensor cGMP 27µM
CC1=NS(=O)(=O)N(C)C=C1C(=O)OCc1nc(-c2ccccc2)oc1C	3T3 cytotox inconclusive, HEK293 tox inconclusive, hNpr1 antagonist 10µM | NPR1 antag cnf 12µM | Npr2 selectivity 14µM | FLuc counter inactive | GloSensor cGMP 11µM
N#Cc1cccc(NC(=O)O[C@@H]2CO[C@H]3[C@@H]2OC[C@@H]3n2nnnc2SC2CCCC2)c1	none
CC(C)c1ccc(NC(=O)N[C@H]2CO[C@H]3[C@@H]2OC[C@H]3OC(=O)Nc2ccc(Oc3ccccc3)cc2)cc1	3T3 cytotox inconclusive, HEK293 tox inconclusive, hNpr1 antagonist inconclusive | NPR1 antag cnf 19µM | Npr2 selectivity 19µM | FLuc counter inactive | GloSensor cGMP 19µM
O=C(NCCN1C(=O)C2(CCCCC2)C1c1ccccc1)C1CCC1 (centres undefined)	none (no result: FLuc inh, hNpr1 antagonist)
Cc1nnc2ccc(N3CCN(S(=O)(=O)c4cccs4)CC3)nn12	none (no result: FLuc inh, hNpr1 antagonist)
CC(CCc1ccccc1)Nc1ncnc2c1CN(C1CCNC1)C(=O)CN2C (centres undefined)	none (no result: FLuc inh, hNpr1 antagonist)
CN1C(=O)CC[C@]2(C(=O)NCc3ccc(Cl)cc3)CCCC[C@@H]12	none
Cn1nc(C2CCN(S(=O)(=O)c3ccc4c(c3)CCCC4)CC2)n(C2CCCC2)c1=O	3T3 cytotox inconclusive, HEK293 tox inconclusive, hNpr1 antagonist 11µM | NPR1 antag cnf 19µM | Npr2 selectivity 19µM | FLuc counter inactive | GloSensor cGMP 14µM
O=C(NCc1ccccc1)c1nc2c(o1)CCN(Cc1ccc(F)cc1)CC2	3T3 cytotox inconclusive, HEK293 tox inconclusive, hNpr1 antagonist inconclusive | NPR1 antag cnf 35µM | Npr2 selectivity 35µM | FLuc counter inactive | GloSensor cGMP 35µM
COc1cc(NC(=S)N[C@H]2CO[C@H]3[C@@H]2OC[C@H]3OC(=O)Nc2ccccc2)cc(OC)c1	none
COc1ccc(C(=O)N[C@H]2CO[C@H]3[C@@H]2OC[C@H]3OC(=O)Nc2ccccc2)cc1	3T3 cytotox inconclusive, HEK293 tox 63µM, hNpr1 antagonist 32µM | NPR1 antag cnf 40µM | Npr2 selectivity 35µM | FLuc counter inactive | GloSensor cGMP 35µM
COCC(=O)N(C1CCOCC1)C1CCN(C(=O)Cc2ccc(OC)cc2)CC1	none
COc1ccc(C2Cn3nnc(C(=O)N4CCN(C(=O)c5sccc5C)CC4)c3CO2)cc1 (centres undefined)	HEK293 tox inconclusive, hNpr1 antagonist inconclusive | NPR1 antag cnf 22µM | Npr2 selectivity 27µM | FLuc counter inactive | GloSensor cGMP 22µM
CN(C)[C@@H]1CN(Cc2cc(F)c(F)c(F)c2)CC[C@@H]1CNC(=O)C1CC1	none
COc1ccc(N2CCN(c3nc(C(=O)NCc4cccc(C)c4)cs3)CC2)cc1	3T3 cytotox inconclusive, HEK293 tox 18µM, hNpr1 antagonist 16µM | NPR1 antag cnf 15µM | Npr2 selectivity 15µM | FLuc counter inactive | GloSensor cGMP 12µM
O=C(NC1CCN(c2cc(-c3cccs3)[nH]n2)C1)c1ccccc1 (centres undefined)	HEK293 tox inconclusive
CC(C)CCN1CCC(N2CCN(S(=O)(=O)c3ccc4c(c3)CCCC4)CC2)C1=O (centres undefined)	3T3 cytotox inconclusive, HEK293 tox inconclusive, hNpr1 antagonist inconclusive | NPR1 antag cnf inactive | Npr2 selectivity inactive | FLuc counter inactive | GloSensor cGMP inactive
Cc1cnc(CCNC(=O)NCC(C)C)n1C1CCCCCC1	none (no result: FLuc inh, hNpr1 antagonist)
CN1CCN(C(=O)c2cc(-c3ccc(Cl)cc3Cl)nc3c2cnn3C)CC1	none (no result: FLuc inh, hNpr1 antagonist)
OCc1cccc(-c2ccc3ncc(Nc4cccnc4)n3n2)c1	3T3 cytotox inconclusive
COc1cc(OC)c(NC(=O)Cn2c(N(C)Cc3ccccc3)nc(C)cc2=O)cc1Cl	3T3 cytotox inconclusive, HEK293 tox 22µM, hNpr1 antagonist 10µM | NPR1 antag cnf 22µM | Npr2 selectivity 22µM | FLuc counter inactive | GloSensor cGMP 19µM
COC(=O)[C@@H]1Cc2ncn(Cc3ccccc3)c2CN1C(=O)C1CCCCC1	3T3 cytotox inconclusive, HEK293 tox inconclusive
